# Most compounds without a hit are left out; they make up all but 3.5% or so of the library.
# MITF inh: blocks human microphthalmia-associated transcription factor; AlphaScreen MITF homodimerization, bead proximity signal; AID 1259374; inhibition, % at 2.6 µM; 650,000 compounds, 0.91% hits; O75030; in the data active = inhibition above about 50%;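 note: 0% = vehicle wells with protein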
# FBW7 activator: human FBW7 E3 ligase activation, primary screen. AID 1259310. Q969H0. AlphaScreen FBW7–phospho-cyclin E peptide binding, activator screen. 650,000 compounds, 0.13% hits. normalized activity (activation), % at 26.1 µM; in the data active = normalized activity above about 1.9%;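 note: purified mutant Fbw7 with reduced substrate affinity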
# GPR151 ag: activates the human receptor GPR151. PathHunter beta-arrestin GPR151 cells, luminescence. 650,000 compounds, 1% hits. activation, % at 11.2 µM; in the data active = activation above about 4.9%;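 note: 0% = median of compound wells and 100% = cells with positive control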
# TEAD-YAP inh: TEAD-YAP interaction inhibition. 640,000 compounds, 1.4% hits. inhibition, % at 9.12 µM. HEK-TIYL cells, TEAD-Gal4/YAP UAS-luciferase luminescence. AID 1259422; in the data active = inhibition above about 32%;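 note: 0% = median of test compound wells and 100% = reference inhibitor wells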
# GPR151 conf act: confirmation of human GPR151 activators. 6,700 tested, under 10 active. activation, % at 11.2 µM. GPR151 PathHunter beta-arrestin cells, luminescence, 90 min; % of EA-reagent control over plate median. shares compounds with GPR151 ag;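 active = mean percent activation across replicates above the confirmation screen cutoff of 4.91%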
# GPR119 ag: GPR119 activation, counter-screen for GPR151 activators. shares compounds with GPR151 ag. GPR119 PathHunter beta-arrestin cells, luminescence, 90 min; 0 = compound-well median, 100 = enzyme-acceptor control. activation, % at 11.2 µM. 6,700 compounds, 0.3% hits;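 active = mean percent activation in the counterscreen above 29.09%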;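 note: counterscreen on off-target GPR119 to flag nonselective hits from the GPR151 activator screen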
# Target sequence (Q8TDV5 whole entry, looked up): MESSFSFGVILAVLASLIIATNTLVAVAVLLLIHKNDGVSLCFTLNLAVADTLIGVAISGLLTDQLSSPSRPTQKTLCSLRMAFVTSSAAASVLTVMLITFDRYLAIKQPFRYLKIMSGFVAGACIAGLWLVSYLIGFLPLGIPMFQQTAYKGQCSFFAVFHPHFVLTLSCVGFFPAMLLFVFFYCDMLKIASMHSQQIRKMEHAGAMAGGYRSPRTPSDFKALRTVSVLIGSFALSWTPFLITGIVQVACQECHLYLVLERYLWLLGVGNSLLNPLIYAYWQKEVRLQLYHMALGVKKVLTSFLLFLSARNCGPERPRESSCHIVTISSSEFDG
# Numbers without * were called inactive; nt = no result given.
SMILES,MITF inh,FBW7 activator,GPR151 ag,TEAD-YAP inh,GPR151 conf act,GPR119 ag
CCOc1cc(/C=C2/C(=N)N3N=C(C(F)(F)F)SC3=NC2=O)ccc1OCCOc1c(C)cccc1C,-21,0,1,19,nt,nt
CCOc1ccc2cc(-c3ccc(OC)c(OC)c3)c(=O)oc2c1,3,1,-2,-21,nt,nt
COc1ccc(CCN2C(=O)CC(C(=O)Nc3ccc(Cl)cc3)SC2=Nc2ccc(F)cc2)cc1OC (stereo not drawn),13,0,5.4*,-4,0,7
CNc1nc(-c2ccccc2O)nc(-c2ccccc2O)n1,3,1,0,7,nt,nt
COc1ccc(-c2cncc(-c3cc(Nc4ncccn4)nc(C)n3)c2)cc1,3,0,6.9*,-1,-1,0
Clc1ccc(Nc2nc3c(s2)CCC3)cc1,4,0,-1,-48,nt,nt
COc1ccc2sc3ccccc3c(=O)c2c1,-16,1,-5,-40,nt,nt
O=[N+]([O-])c1ccccc1S(=O)(=O)N1CCN(CC2CC=CCC2)CC1 (stereo not drawn),31,0,1,2,nt,nt
COc1ncc(-c2cncc(-c3cccc(O)c3)n2)c(OC)n1,7,0,13*,-33,1,6
O=[N+]([O-])c1cc(C(F)(F)F)ccc1NS(=O)(=O)c1ccccc1,22,0,0,-2,nt,nt
Cc1cc(Nc2ccc(N3CCOCC3)cc2)nc(Nc2nccc3ccccc23)n1,10,0,5.3*,81*,1,23
CCN(CC)c1ccc(/C=N/NC(=O)COc2ccccc2)c(O)c1,6,0,8.1*,3,1,12
CCCNc1nc(-c2ccc(OC)cc2)nc2c1ncn2-c1ccsc1,-2,0,0,6,nt,nt
CC(C)N1CC=C2C(C#N)=C(N)C(C#N)(C#N)C(c3cc(Br)ccc3F)C2C1 (stereo not drawn),-1,0,0,6,nt,nt
CC(C)c1ccc(CN(C(=O)c2cc3ccccc3oc2=O)C2CCS(=O)(=O)C2)cc1 (stereo not drawn),4,0,5.6*,-13,0,4
O=c1[nH]c(N/N=C/c2cc([N+](=O)[O-])ccc2O)nnc1Cc1ccccc1,42,0,6.2*,3,1,2
C[C@H](O)[C@H]1NC(=O)[C@H]2CN(C(=O)Oc3ccccc3)CCN2C1=O,9,0,1,-1,nt,nt
O=C(COc1ccc(Cl)cc1Cl)NCCCCO,1,0,1,-37,nt,nt
Cn1cccc1C(=O)c1cc([N+](=O)[O-])cc([N+](=O)[O-])c1,22,0,3,8,nt,nt
O=C1OC(c2cccc3ccccc23)=N/C1=C\c1cc2c(cc1Cl)OCO2,-8,0,1,-3,nt,nt
COc1cccc(OC)c1C(=O)N=c1sc2cc(F)ccc2n1C,11,0,2,9,nt,nt
C=C(C)c1cccc(C(C)(C)NC(=O)Nc2ccccc2F)c1,15,0,9.5*,18,0,-8
CS(=O)(=O)N(CC(=O)O)c1cc(C(F)(F)F)ccc1Cl,3,0,6.3*,6,-1,-10
Clc1ccc(CN2CCc3nc(-c4ccccn4)nc(N4CCOCC4)c3C2)s1,16,-1,5.1*,-1,1,10
COc1ccc(C(=O)Oc2cc(N)n(S(=O)(=O)c3ccc(C)cc3)n2)cc1OC,8,0,6.3*,4,0,10
SMILES,MITF inh,FBW7 activator,GPR151 ag,TEAD-YAP inh,GPR151 conf act,GPR119 ag
CCNc1nc(NCC)n2c(SCC(=O)Nc3ccc(OCC)cc3)nnc2n1,-16,0,1,12,nt,nt
COCc1nnn(-c2nonc2N)c1C(=O)NNC(=O)c1ccccc1Br,6,0,10*,9,1,8
O=C(Nc1ccc2c(c1)CN(Cc1cnc(-c3ccccc3)s1)CC2)C1CCCO1 (stereo not drawn),-13,0,5.2*,3,0,2
COc1ccc(NC(=S)NNS(=O)(=O)c2cccc([N+](=O)[O-])c2)cc1,-24,0,4.9*,-11,0,-13
CC1=C(C(=O)Nc2ccccc2)C(c2ccccc2)C(C(=O)Nc2ccccc2)=C(C)N1,2,0,1,7,nt,nt
O=P(CCCO)(c1ccccc1)c1ccccc1,30,0,10*,-3,1,15
O=C(O)c1ccc(Cl)c([N+](=O)[O-])c1,3,0,-1,6,nt,nt
CCN(CC)c1ccc(/C=N/Nc2nnc(C)c(=O)[nH]2)cc1,15,0,1,5,nt,nt
CC(=O)N1N=C(c2ccccc2)CC1c1cn(-c2ccccc2)nc1-c1ccc(C)cc1 (stereo not drawn),8,0,6.0*,-6,0,-6
Cc1c(-c2ccccc2)sc2nc[nH]c(=O)c12,7,0,12*,-15,0,-8
O=C(C1CC1)N1CCN(c2cccc(Cl)c2)CC1,22,0,0,-1,nt,nt
C=CCNC(=O)c1nn2cccnc2c1Cl,-12,0,5.3*,-14,1,-1
CCCC(=O)N1CCCC(c2nc(-c3cccc(OC)c3)no2)C1 (stereo not drawn),0,0,-1,-8,nt,nt
COc1ccccc1N=c1c([N+](=O)[O-])nn(-c2ccccc2C)n1O,18,0,-1,-11,nt,nt
Cc1nc2nc(C(F)(F)F)[nH]n2c(=O)c1Cc1ccccc1,-3,0,8.1*,-2,0,0
CCOC(=O)/C(=C\c1ccco1)NC(=O)c1ccccc1I,11,0,12*,9,0,6
COc1cc(Cl)ccc1S(=O)(=O)N1CCN(S(=O)(=O)c2ccc(Cl)cc2OC)CC1,5,0,0,8,nt,nt
Cc1cccc(NC(=O)COc2ccc(S(=O)(=O)NC3CCCCC3)cc2)c1,-2,0,1,4,nt,nt
O=C(CSc1ncccc1C(=O)O)c1ccc2ccccc2c1,6,0,0,-13,nt,nt
O=C(N/N=C/c1ccncc1)c1cc(Br)ccc1OCc1ccccc1,15,0,5.1*,-5,1,-2
CC1(C)SCCN1C(=O)c1cnc2scc(-c3ccccc3)n2c1=O,3,0,0,-13,nt,nt
Cc1cccc(C)c1NC(=O)CSc1nc2ccccc2o1,3,0,7.6*,13,-1,-6

# Source: PubChem
